KinaseGlo FLuc: Kinase-Glo luciferase inhibition (counter-screen). Kinase-Glo luciferase, ATP luminescence, 8 min. 200,000 tested, 0.28% active. Potency, µM (titrated, usually from 38.3 µM), for inactives: top-dose activity change, negative = inhibition, most hits filed as inhibitors. Q27757; note: nearly all actives have a fitted effect of over 60% in size
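Recombinant Kinase-Glo luciferase, 10 uM ATP (linear range), luciferin; imidazole pH 7.2 / KCl / MgCl2 / Tween / BSA buffer; 8 min RT; luminescence.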
RORg inh: inhibitors of mouse ROR gamma transcriptional activity; P51450; Drosophila S2 Gal4-RORgamma UAS-luciferase reporter, 20 h; Potency, µM (top dose mostly 53.6 µM), for inactives: at the highest dose activity change, negative = inhibition, hits mostly inhibitors; 310,000 tested, 5.4% active; note: nearly all actives have a fitted effect of over 60% in size
Target sequence (P51450 whole entry, looked up, the tested form may be a part): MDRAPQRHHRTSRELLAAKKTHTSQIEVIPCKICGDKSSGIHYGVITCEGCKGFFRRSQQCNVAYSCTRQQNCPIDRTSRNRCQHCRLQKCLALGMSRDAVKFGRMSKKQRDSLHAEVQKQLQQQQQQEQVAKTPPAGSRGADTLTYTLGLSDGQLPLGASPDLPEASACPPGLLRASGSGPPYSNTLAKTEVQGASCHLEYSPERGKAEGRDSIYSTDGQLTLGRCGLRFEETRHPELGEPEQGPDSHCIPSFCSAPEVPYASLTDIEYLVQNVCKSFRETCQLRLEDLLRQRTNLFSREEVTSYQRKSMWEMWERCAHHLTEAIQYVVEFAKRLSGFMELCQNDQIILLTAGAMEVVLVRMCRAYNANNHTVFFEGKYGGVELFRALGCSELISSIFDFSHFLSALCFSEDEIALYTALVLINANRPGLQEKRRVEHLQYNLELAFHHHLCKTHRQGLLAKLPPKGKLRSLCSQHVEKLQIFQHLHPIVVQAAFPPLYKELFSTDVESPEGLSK
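A Gal4/UAS one-hybrid system in insect cells: metallothionein-promoter Gal4–ROR gamma fusion plus Photinus luciferase reporter. Copper sulfate 700 uM final, 20 hr ambient incubation, luminescent detection after 10 min with reagent.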
Gal4-VP16 FLuc: counter-screen for ROR gamma inhibitors: Gal4-VP16 reporter | Drosophila S2 Gal4-VP16 UAS-luciferase, luminescence, 20 h | Potency, µM (titrated, usually from 53.6 µM), without a hit: top-dose activity, negative = inhibition, actives largely listed as inhibitors | 310,000 tested, 3.5% active | AID 2546;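 note: Gal4-VP16 expression switched on by copper sulfate through the metallothionein promoter; nearly all actives have a fitted effect of over 50% in size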
* hit, by the source's call; ? = inconclusive; / = no result shown. This is a sample that favours compounds with a hit; in the whole collection about 6.4% have one here. Calls come from the whole dose curve; as a rule, active = well fitted curve in the direction sought with a large enough effect; inconclusive = small, poorly fitted or top-dose-only effect, or another doubt; inactive = no such curve, though single readings can be large; an effect the other way counts as inactive or inconclusive. % is set by controls: 0 for no effect and ±100 for the full control effect; potency is the fitted concentration of half-maximal effect.

SMILES | KinaseGlo FLuc | RORg inh | Gal4-VP16 FLuc
Cc1cc(C)cc(NC(=S)N2CCN(c3ccccn3)CC2)c1 | / | 16µM* | ?
CC(C)NC(=O)N1CC[C@@]2(CCCN(C(=O)c3csnn3)C2)C1 | -3% | -4% | -2%
Cc1cccc(NC(=S)NCC(c2ccccc2)N(C)C)c1 (stereo unspecified) | -1% | 3.2µM* | 10µM*
CC1(C)Cc2c(sc3[nH]c(=S)n(Cc4ccco4)c(=O)c23)CO1 | -5% | 1µM* | 1.4µM*
CCn1c(=O)c(-c2nc3ccccc3[nH]2)c(O)c2ccccc21 | -3% | 0.16µM* | 0.63µM*
CCc1cccc(CC)c1NC(=O)COC(=O)c1ccc(F)c(S(=O)(=O)N(CC)CC)c1 | 3% | 12% | -5%
Cc1ccc(S(=O)(=O)CCC(=O)Nc2nc(-c3ccncc3)cs2)cc1 | / | -9% | -1%
CCC1=NN(C(=O)c2ccc(Cl)cc2)C(O)(c2ccccc2)C1 (stereo unspecified) | / | ? | 10µM*
CCSc1nnc(NC(=O)C2CC(=O)N(Cc3ccc(C)cc3)C2)s1 (stereo unspecified) | 0% | 25% | 3%
COc1ncccc1-c1nnn(-c2ccc(C)cc2)n1 | / | -3% | 5%
CC(CCc1ccccc1)NC(=O)CNC(=O)N1CC(=O)Nc2ccccc21 (stereo unspecified) | / | 7% | -26%
O=C(NCC1CCCCC1)c1cccc([N+](=O)[O-])c1 | / | 17% | 4%
O=C(Nc1c(F)cc(F)cc1Br)c1ccco1 | 5% | ? | -29%
C=CCNC(=S)N/N=C/c1ccc(C)cc1C | 1% | 0.45µM* | ?
COC(=O)c1ccc(CN2C(=O)c3ccccc3S2(=O)=O)cc1 | -6% | 12% | 4%
O=C(NCc1ccc(-n2cccc2)cc1)c1cccc(F)c1 | -4% | -13% | -2%
COc1ccc(/C=N/NC(=O)c2ccc(CN3c4cccc5cccc(c45)S3(=O)=O)cc2)cc1 | 0% | -21% | 1%
Cc1ccccc1NC(=S)NCCSc1ccc(Cl)cc1 | -3% | 2.2µM* | ?
Cc1ccc(NC(=O)Cn2c(=S)[nH]c3ccccc32)cc1 | -1% | -4% | 29%
Cc1cccc(C)c1NC(=S)N(Cc1ccccc1)Cc1cccnc1 | 1% | ? | 12%
O=C(COC(=O)c1ccc([N+](=O)[O-])o1)Nc1cccc(S(=O)(=O)N2CCOCC2)c1 | 0% | ? | 7.1µM*
COc1cc(NC(=S)N2CCN(c3ccccn3)CC2)cc(OC)c1OC | 4% | -1% | 1%
CCOc1ccc(S(=O)(=O)NNS(=O)(=O)c2ccc(C)cc2C)cc1 | / | -10% | -20%
CC(=O)Nc1cccc(OCCCNC(=O)c2ccc(C(C)(C)C)cc2)c1 | / | 39% | -8%
Cn1cc(S(=O)(=O)N2CCc3ccccc32)cc1C(=O)NC(C)(C)C | / | -6% | 5µM*
SMILES | KinaseGlo FLuc | RORg inh | Gal4-VP16 FLuc
CCC(C(=O)NCc1cccnc1)n1nc(C)n2c(cc3occc32)c1=O (stereo unspecified) | / | -4% | -4%
CCC1(C)CC2(CCCN(CCC(=O)c3ccccc3)C2)CCO1 (stereo unspecified) | 4% | 4% | 6%
O=C(O)COc1cccc2c1CCC=C2CCO/N=C(\c1ccccc1)c1cccnc1 | / | 3% | 1%
COc1cc(C(=O)N/N=C/c2ccc(OC(=O)c3cccc(C)c3)cc2)ccc1O | / | 27% | -14%
CN(C)S(=O)(=O)c1cccc(NC(=S)N/N=C/c2ccco2)c1 | / | 1.1µM* | 3.2µM*
Cc1cccnc1NC(=S)Nc1ccc(Cl)c(Cl)c1 | -5% | ? | ?
Cc1nnn(-c2nonc2N)c1C(=O)N/N=C/c1ccccc1O | 0% | 1.3µM* | 2.8µM*
c1nc(N2CCOCC2)c2cc(-c3ccoc3)ccc2n1 | / | -11% | -5%
COc1ccc(C(=O)c2sc3nc(-c4ccccc4)ccc3c2N)cc1 | -5% | ? | -18%
O=S(=O)(Nc1cc(F)ccc1F)c1cccc2nonc12 | / | 37% | -1%
Cc1cccc2[nH]c(CN(C)C(=O)CC3C(=O)NCCN3CC(C)(C)C)nc12 (stereo unspecified) | 5% | -15% | -4%
CC(C)(C)NC(=S)NNC(=O)c1ccncc1 | 3% | 1.1µM* | 18µM*
O=C(N/N=C/c1ccncc1)c1ccc2c(c1)OCO2 | -3% | -9% | -10%
CCOc1ccccc1NC(=O)c1nc(S(=O)(=O)Cc2cccc(C)c2)ncc1Cl | / | 8.9µM* | 2.5µM*

Screening data (PubChem)
